The record followed here is PubChem BioAssay.

Active and inactive are the calls of the source.

The subject of assay [1] is Human papillomavirus type 1a protein E7 (residues 44-93). Description: small molecules binding HPV E7 44-93 – biochemical, small-molecule microarray, residues 44-93, 635 nm fluorescence, primary screen (AID 1108).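 Also: E7 fragment applied at 1 µg/mL in TBST for 1 h at 4 C; score combines spot fluorescence with its signal to noise ratio.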 The settings on record: fluorescence 635 nm, higher = more signal.
Assay [2] can be described thus: hepatitis C replication reporter changes, two-sided – Huh7 cells, luciferase reporter, HCV replication inhibitor project, primary screen (AID 1109).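 Also: huh7 hepatoma cells harbouring a luciferase neomycin HCV replicon reporter; luciferase luminescence as measure of HCV replicon replication; test concentration not given here.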 The settings on record: Huh7 HCV replicon luciferase reporter, 48 h; higher = more signal. In general terms: Reporter assays use an easily measured gene product as a stand-in for the process of interest.
Assay [3] has as its target Left-right determination factor 2 (Homo sapiens) (UniProt O00292). Briefly: small molecules binding LEFTY2 protein – biochemical, small-molecule microarray, 635 nm fluorescence scan, primary screen (AID 1110). Conditions: higher = more signal.
The target of assay [4] is Calmodulin-1 (Homo sapiens) (UniProt P0DP23). Briefly: small molecules binding calmodulin-1 with EGTA – biochemical, small-molecule microarray, Cy5-labelled CALM1, profiling panel (AID 1111).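 Also: labelled calmodulin applied in Tris saline Tween buffer holding calcium plus EGTA and DTT.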 The settings on record: Cy5-CALM1 binding fluorescence, higher = more signal.
Assay [5] shares this target. Briefly: small molecules binding Ca-loaded calmodulin-1 – biochemical, small-molecule microarray, Cy5-labelled CALM1, plus calcium, artefact control for SMM control-protein annotation, profiling panel (AID 1112).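 Also: score merges spot fluorescence with signal to noise from triplicate slides.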 Conditions: Cy5-CALM1 binding fluorescence, higher = more signal.
The nature of assay [6]: probe aWnt5a binding to arrayed compounds – biochemical, biotinylated probe, 635/667 nm fluorescence, primary screen (AID 1113).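 Also: score merges 667 nm fluorescence intensity with signal-to-noise per printed feature.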 The settings on record: small-molecule microarray, higher = more signal.
A short description of assay [7]: probe aShh binding to arrayed compounds – biochemical, biotinylated probe, 635/667 nm fluorescence, primary screen (AID 1114).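 Also: probe is biotin-labelled aShh protein from a stem cell growth factor screen; measures binding of labelled protein to compounds printed on the slide; score merges feature fluorescence at 667 nm with signal-to-noise.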 The settings on record: small-molecule microarray, higher = more signal.
Assay [8] in a line: probe aNog binding to arrayed compounds – biochemical, biotinylated probe, 635/667 nm fluorescence, primary screen (AID 1115).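 Also: probe is biotinylated aNog protein used at 0.15 µg/mL for 1 h at 4 C; z-score combines 667 nm fluorescence of each spot with its signal to noise.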 The settings on record: small-molecule microarray, higher = more signal.
Assay [9] deals with Torsin-1A-interacting protein 1 (Homo sapiens) (UniProt Q5JTV8). Briefly: compound microarray binding of lysate hLAP1 – cell lysate, small-molecule microarray, COS7 lysate, 635/667 nm fluorescence, primary screen (AID 1116). The settings on record: 635 nm fluorescence, higher = more signal.
The target in assay [10] is Alpha-bungarotoxin (Bungarus multicinctus) (UniProt P60615). Description: compounds binding labelled alpha-BTX control protein – biochemical, small-molecule microarray, Alexa647 label, 635/667 nm fluorescence, artefact control for SMM control protein annotation, profiling panel (AID 1117). Conditions: alpha-BTX-A647 binding fluorescence, higher = more signal.
In another assay the target is Albumin (Bos taurus) (UniProt P02769). Briefly: compounds binding labelled BSA control protein – biochemical, small-molecule microarray, Alexa647 label, 635/667 nm fluorescence, artefact control for SMM control protein annotation, profiling panel (AID 1118).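 Also: score merges 667 nm emission intensity and signal-to-noise per printed compound spot.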 The settings on record: BSA-A647 binding, fluorescence 635 nm, higher = more signal.
A short description of assay [11]: probe aXIP binding to arrayed compounds – biochemical, NeuroSMM set, 635/667 nm fluorescence, primary screen (AID 1119).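 Also: probe is the protein aXip251-270 applied at 1 µg/mL to compound-printed slides; binding of probe to printed compounds measured as 667 nm fluorescence plus signal to noise.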 The settings on record: small-molecule microarray, higher = more signal, called active from +8 up or from −8 down.
Assay [12] in a line: probe aNOTCH3 binding on compound microarray – biochemical, small-molecule microarray, 635/667 nm fluorescence, primary screen (AID 1120).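 Also: probe is a biotin-tagged antibody raised against NOTCH3 rather than NOTCH3 protein; score merges spot fluorescence near 667 nm with spot signal to noise.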 The settings on record: higher = more signal.
A short description of assay [13]: probe aNOTCH2 binding on compound microarray – biochemical, small-molecule microarray, 635/667 nm fluorescence, primary screen (AID 1121).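 Also: score merges feature fluorescence read at 667 nm with its signal to noise.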 The settings on record: higher = more signal.
Assay [14] has as its target Carbonic anhydrase 2 (Homo sapiens) (UniProt P00918). Description: compounds binding carbonic anhydrase 2 – biochemical, small-molecule microarray, Alexa647-labelled CAII, profiling panel (AID 1122). The settings on record: CAII-A647 binding fluorescence, higher = more signal.
A short description of assay [15]: COS7 lysate on small-molecule microarray, probe aHis, 635 nm (AID 1123).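 Also: z-score combines 667nm fluorescence intensity with signal-to-noise per printed compound spot.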 Conditions: COS7 cell lysate, fluorescence, higher = more signal.
Assay [16] can be described thus: probe aLAP1 signal on lysate-treated microarray – cell lysate, small-molecule microarray, COS7 lysate, primary screen (AID 1124).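 Also: lysate comes from COS7 cells expressing LAP1 and is applied at 0.3 µg/mL; score merges spot fluorescence near 667 nm with signal-to-noise over triplicate slides.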 Conditions: probe aLAP1, fluorescence, higher = more signal.
The test system of a further assay is Sam68 (KHDRBS1). Briefly: compounds binding KHDRBS1 protein – biochemical, small-molecule microarray, 635 nm fluorescence, primary screen (AID 1125).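 Also: score merges 667 nm channel intensity with signal to noise over triplicate slides.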 Conditions: higher = more signal.
Assay [17] deals with Chordin-like protein 2 (CHRDL2). Briefly: compounds binding chordin-like 2 – biochemical, small-molecule microarray, 635 nm fluorescence, primary screen (AID 1126).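 Also: printed compound slides probed with Chrdl2 protein at 4 µg/mL for 1 h at 4 C; score merges 667 nm emission intensity with signal to noise over three replicate slides.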 Conditions: fluorescence 635 nm, higher = more signal.
Assay [18] concerns the target Concanavalin-A (Canavalia ensiformis) (UniProt P02866). Briefly: compounds binding concanavalin A lectin – biochemical, small-molecule microarray, Alexa647 label, 635 nm, artefact control for SMM control protein annotation, primary screen (AID 1127).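 Also: z combines 667 nm emission intensity with signal-to-noise across three replicate slides.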 Conditions: ConA-A647 binding fluorescence, higher = more signal.

Sequence of Left-right determination factor 2 (Homo sapiens) (O00292 whole entry, looked up): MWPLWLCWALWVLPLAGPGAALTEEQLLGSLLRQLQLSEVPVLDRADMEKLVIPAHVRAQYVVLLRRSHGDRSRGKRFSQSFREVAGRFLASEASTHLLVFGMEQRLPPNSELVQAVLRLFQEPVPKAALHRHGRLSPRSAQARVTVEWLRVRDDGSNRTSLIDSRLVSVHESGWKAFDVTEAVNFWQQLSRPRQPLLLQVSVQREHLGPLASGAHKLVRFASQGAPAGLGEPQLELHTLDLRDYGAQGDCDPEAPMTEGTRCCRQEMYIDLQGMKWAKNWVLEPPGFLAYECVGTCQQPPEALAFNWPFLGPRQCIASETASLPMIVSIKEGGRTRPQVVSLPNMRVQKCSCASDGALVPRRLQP
Sequence of Torsin-1A-interacting protein 1 (Homo sapiens) (Q5JTV8 whole entry, looked up): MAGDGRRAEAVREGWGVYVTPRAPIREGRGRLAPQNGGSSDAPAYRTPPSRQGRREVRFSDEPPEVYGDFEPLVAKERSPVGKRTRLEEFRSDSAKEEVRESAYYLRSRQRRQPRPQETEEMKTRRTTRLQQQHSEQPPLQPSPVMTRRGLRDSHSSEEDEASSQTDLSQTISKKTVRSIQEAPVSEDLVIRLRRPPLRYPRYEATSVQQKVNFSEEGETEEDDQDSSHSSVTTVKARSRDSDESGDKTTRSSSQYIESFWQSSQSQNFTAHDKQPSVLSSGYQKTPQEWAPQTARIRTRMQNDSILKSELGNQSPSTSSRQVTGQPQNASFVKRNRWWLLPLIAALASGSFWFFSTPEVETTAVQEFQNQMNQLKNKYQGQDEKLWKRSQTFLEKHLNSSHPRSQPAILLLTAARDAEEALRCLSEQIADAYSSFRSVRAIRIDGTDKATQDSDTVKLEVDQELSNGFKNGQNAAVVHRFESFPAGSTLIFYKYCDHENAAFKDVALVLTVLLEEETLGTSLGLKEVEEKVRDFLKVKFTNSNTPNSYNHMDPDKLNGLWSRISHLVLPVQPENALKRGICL
Sequence of Concanavalin-A (Canavalia ensiformis) (P02866 whole entry, looked up): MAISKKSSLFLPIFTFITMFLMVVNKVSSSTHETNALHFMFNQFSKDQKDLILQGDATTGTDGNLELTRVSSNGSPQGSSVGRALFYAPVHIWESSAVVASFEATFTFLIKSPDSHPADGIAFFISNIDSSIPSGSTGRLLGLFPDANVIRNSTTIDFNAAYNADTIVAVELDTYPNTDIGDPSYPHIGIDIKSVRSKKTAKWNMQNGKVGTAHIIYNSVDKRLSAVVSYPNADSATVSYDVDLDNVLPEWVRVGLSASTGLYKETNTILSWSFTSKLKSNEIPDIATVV
Sequence of Albumin (Bos taurus) (P02769 whole entry, looked up): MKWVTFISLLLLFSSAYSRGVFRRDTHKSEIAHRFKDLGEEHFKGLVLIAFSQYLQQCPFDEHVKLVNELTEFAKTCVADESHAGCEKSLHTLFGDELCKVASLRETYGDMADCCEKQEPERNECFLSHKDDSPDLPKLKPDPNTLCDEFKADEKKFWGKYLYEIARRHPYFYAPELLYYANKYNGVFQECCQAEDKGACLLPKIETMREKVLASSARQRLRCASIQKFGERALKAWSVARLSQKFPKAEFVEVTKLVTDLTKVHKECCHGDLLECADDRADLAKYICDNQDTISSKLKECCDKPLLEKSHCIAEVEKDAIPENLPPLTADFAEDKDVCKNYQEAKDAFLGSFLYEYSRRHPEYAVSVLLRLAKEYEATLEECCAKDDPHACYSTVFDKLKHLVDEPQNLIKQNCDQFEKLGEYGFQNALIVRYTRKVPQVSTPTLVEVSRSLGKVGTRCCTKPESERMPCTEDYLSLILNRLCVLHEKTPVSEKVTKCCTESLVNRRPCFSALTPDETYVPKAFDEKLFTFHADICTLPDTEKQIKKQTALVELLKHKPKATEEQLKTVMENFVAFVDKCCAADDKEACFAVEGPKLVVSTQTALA
Sequence of Alpha-bungarotoxin (Bungarus multicinctus) (P60615 whole entry, looked up): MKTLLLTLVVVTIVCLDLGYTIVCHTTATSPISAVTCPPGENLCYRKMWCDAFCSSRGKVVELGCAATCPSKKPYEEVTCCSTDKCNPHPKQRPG

`COCC(=C=CC[C@@H](O)c1ccc(CO)o1)CCO`: the composite z-score in assay [1] was -0.494; in [3], 0.744; in [4] it was -0.699; in [5], -0.662; in assay [6], -0.124; in [7], -0.217. The composite z-score in [8] was -0.387; in assay [9] it was 2.23; in assay [10], -0.0933; with Albumin (Bos taurus), -0.606; in [12] it was -0.215; in assay [13] it was -0.118. Also, the composite z-score in assay [14] is 0.349; in assay [15], -0.185; in assay [16], 1.51; in the assay with Sam68 (KHDRBS1), 0.101; in assay [17] it was 0.689; in [18], 0.188. Moreover, in assay [2], the z-score was -0.711. The composite Z-score in assay [11] is 0.111 (inactive).
As for `[N-]=[N+]=NCc1ccccc1C[C@]1(C(=O)NCCN2CCOCC2)N=C(c2ccc(OCCCO)cc2)O[C@H]1c1ccccc1N=[N+]=[N-]`, the composite z-score came to 0.927 in [1]; 0.391 in [3]; 1.2 in assay [4]; 0.655 in [5]; 0.0903 in [6]; 0.21 in [7]. For the same molecule, the composite z-score in assay [8] amounted to 1.73; in assay [9] it was 1.51; in [10], 0.919; with Albumin (Bos taurus), 0.926; in [12], 0.356; in [13], 0.253. Besides, the composite z-score was 0.599 in assay [14]; 2.62 in [15]; 0.645 in assay [16]; 1.29 in the assay with Sam68 (KHDRBS1); -0.509 in [17]; 1.16 in [18]. The molecule also displayed a z-score in assay [2] of -1.76. In addition, the composite Z-score in [11] is 0.255 (inactive).
Regarding `COC(=O)c1c(CC[C@@H](CO)NC(=O)N[C@@H](Cc2ccccc2)Cn2cc(C3(O)CCCCC3)nn2)oc(C(C)=O)c1C(=O)OC`, the composite z-score in assay [1] is 1.28; in [3], 0.693; in [4], 0.267; in assay [5] it was -0.36; in assay [6], -0.096; in assay [7], -0.142. Further, the composite z-score in assay [8] was -0.449; in [9] it was 0.639; in [10], 0.519; with Albumin (Bos taurus), 0.357; in [12], 0.0893; in assay [13], -0.0942. The composite z-score was 0.253 in assay [14]; 0.287 in assay [15]; -0.0804 in [16]; 1.29 with Sam68 (KHDRBS1); 0.625 in [17]; 0.82 in assay [18]. Also, the z-score in assay [2] was -1.47. The composite Z-score in [11] is -0.0293 (inactive).
With `CCCC[C@@H]1C[C@H]1[C@@H](NC(=O)c1ccc(-c2ccccc2)cc1)c1ccc(-c2ccccc2)cc1`, the composite z-score is 0.511 in assay [1]; 0.848 in assay [3]; 0.212 in [4]; -0.836 in assay [5]; -0.0459 in [6]; 1.37 in assay [7]. In addition, the composite z-score was -0.435 in assay [8]; 0.285 in [9]; 0.364 in [10]; -0.0732 with Albumin (Bos taurus); -0.0072 in assay [12]; -0.0795 in [13]. Further, the composite z-score in assay [14] was 0.0853; in assay [15] it was 0.468; in assay [16], -0.113; in the assay on Sam68 (KHDRBS1), 0.287; in assay [17] it was 1.42; in [18], -0.142. Further, the z-score in [2] was -0.787. Also, in assay [11], the composite Z-score was -0.254 (inactive).
For the molecule `O=c1oc(-c2ccccc2)nc2cc(Br)ccc12`, the composite z-score is 0.55 in [1]; 0.69 in [3]; -0.0114 in [4]; -0.427 in [5]; -0.117 in assay [6]; -0.221 in assay [7]. Further, the composite z-score in [8] is -0.221; in assay [9], 0.503; in assay [10], 0.318; with Albumin (Bos taurus) it was -0.163; in [12] it was -0.0647; in assay [13], -0.0984. The composite z-score was -0.0912 in [14]; 0.704 in assay [15]; 0.107 in assay [16]; 0.0872 in the assay with Sam68 (KHDRBS1); 0.875 in assay [17]; 0.666 in assay [18]. Besides, in assay [2], the z-score was -1.04. Besides, the composite Z-score in [11] was -0.12 (inactive).
